Bioassay records (PubChem BioAssay)
Hits are enriched below; roughly 5.4% of the tested compounds scored in any of these assays.
ALR inh – blocks human ALR sulfhydryl oxidase activity; 290,000 tested, 3.8% active; P55789; inhibition, % (no concentration beside the values); purified ALR, DTT oxidation, H2O2 HRP-luminol luminescence;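 active means mean replicate inhibition above about 79%, with every replicate also reaching it, limit read from the data; inconclusive means only one of the two criteria met; inactive means mean below limit and not every replicate reaching it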
Calb FLC – C. albicans growth modulation with fluconazole | C. albicans CaCi-2 (fluconazole-resistant clinical isolate) + fluconazole, Alamar Blue growth, 48 h | growth inhibition, % (no concentration beside the values) | 300,000 tested, 0.57% active;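 active means growth inhibition above about 58% in most replicates, limit read from the data, passing the limit was not always enough; inconclusive means exactly half the replicates above a set limit; inactive means most replicates below a set limit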;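 further: all wells also contain fluconazole at 8 µg/ml as a sub-toxic cotreatment; 0% = median of DMSO wells and 100% = median of geldanamycin control wells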
CSC inhib – cancer stem cell inhibition; 300,000 tested, 1.1% active; inhibition, % at 7.5 µM; cancer stem cell-like cells viability, luminescence; in the data active means inhibition above about 75%; inconclusive means no clear call, values can overlap the other calls; tested in HMLE shEcad cells
PP1 counter – blocks human PP1-alpha phosphatase, a PP5 counter-screen; P62136; 320,000 tested, 0.9% active; inhibition, % at 6.7 µM; purified PP1alpha, OMFP fluorescence; AID 2235;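 active means inhibition above the mean inhibition of all tested compounds plus 3 SD, computed separately for each screening campaign, cut at about 15% in these data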
PP5 primary – inhibitors of human protein phosphatase 5 (PP5) | P53041 | purified PP5c, OMFP substrate fluorescence | inhibition, % at 6.7 µM | 320,000 tested, 0.18% active;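 active means inhibition above the campaign's mean inhibition across all tested compounds plus 3 SD, cut at about 9.5% in these data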;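 further: 0% = DMSO only and 100% = 100 µM cantharidin control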
PP5 conf – confirmation of human PP5 phosphatase inhibitors. Purified PP5, fluorogenic phosphatase substrate, fluorescence. inhibition, % at 6.7 µM. 460 tested, 22% active. AID 2331. shares compounds with PP5 primary; in the data active means inhibition above about 9.5%
PP1 counter 3x – counter-screen for PP5 inhibitors: human PP1 phosphatase inhibition; shares compounds with PP5 primary; PP1 enzyme, fluorescent phosphatase substrate; inhibition, % at 6.7 µM; 460 tested, 4% active; AID 2355; in the data active means inhibition above about 16%
Active calls of the source: *.

Results for CC(C)(C)OC(=O)NCCCC[C@H](NC(=O)c1nc[nH]c1C(=O)N[C@@H](CCCCNC(=O)OC(C)(C)C)C(=O)OC(C)(C)C)C(=O)OC(C)(C)C ?
Calb FLC: 18; CSC inhib: 7; PP1 counter: 11; PP5 primary: 16*; PP5 conf: 11*; PP1 counter 3x: 12

Results for COc1ccc(C(C)C)cc1S(=O)(=O)N1CC(C)OC(C)C1 (stereo not drawn) ?
ALR inh: 1; Calb FLC: 15; CSC inhib: -6; PP1 counter: -6; PP5 primary: 10*; PP5 conf: -3; PP1 counter 3x: -3

How did CCCCn1c(NC(=O)c2ccc(Br)o2)c(S(=O)(=O)c2ccccc2)c2nc3ccccc3nc21 do in these assays?
ALR inh: 40; Calb FLC: 33; CSC inhib: 40; PP1 counter: 0; PP5 primary: 1

What do the screens show for `Cc1ccc(Cl)cc1NC1=C/C(=N\S(=O)(=O)c2cccs2)c2ccccc2C1=O`?
ALR inh: -27; Calb FLC: 42; CSC inhib: 101*; PP1 counter: 2; PP5 primary: 11*; PP5 conf: 42*; PP1 counter 3x: 11

Results for Nc1c(Cl)ncnc1N1CCOCC1 ?
ALR inh: -3; Calb FLC: inconclusive; CSC inhib: -11; PP1 counter: 1; PP5 primary: 0

How did O=C(CN1CCN(c2ccccn2)CC1)Nc1cc(F)ccc1F do in these assays?
ALR inh: -12; Calb FLC: 10; CSC inhib: -8; PP1 counter: -1; PP5 primary: 1

How did COc1cc(OC)cc(-c2nnc(NC(=O)CCS(=O)(=O)c3ccc(F)cc3)o2)c1 do in these assays?
ALR inh: -6; Calb FLC: -6; CSC inhib: 21; PP1 counter: 10; PP5 primary: -1

How did CN(C)c1ccc(NS(=O)(=O)c2ccc(Cl)cc2)cc1 do in these assays?
Calb FLC: 10; CSC inhib: -6; PP1 counter: -2; PP5 primary: 2

What do the screens show for `CCc1ccc(S(=O)(=O)/N=C2\C=C(Nc3cccc(C(=O)O)c3)C(=O)c3ccccc32)cc1`?
ALR inh: 69; Calb FLC: 47; PP1 counter: 13; PP5 primary: 11*; PP5 conf: 42*; PP1 counter 3x: 12

Results for O=C(NCCc1ccccn1)c1cc(-c2cccc3ccccc23)nc2ccccc12 ?
ALR inh: -3; Calb FLC: -15; CSC inhib: -3; PP1 counter: 2; PP5 primary: 21*; PP5 conf: -3; PP1 counter 3x: -3

Results for NC(=O)c1ccc(NC(=O)COC(=O)c2cc3c(s2)CCC3)cc1 ?
ALR inh: 2; CSC inhib: -12

What do the screens show for `CCCCN(CC)c1nc(N)c2c(N)nc(OCC)cc2c1C#N`?
ALR inh: -1; Calb FLC: -5; CSC inhib: 22; PP1 counter: 5; PP5 primary: 12*; PP5 conf: 25*; PP1 counter 3x: 2

How did CC(=O)c1cc2c(cc1NC(=O)CSc1nnc(C)s1)OCO2 do in these assays?
ALR inh: -4; Calb FLC: -3; CSC inhib: -4; PP1 counter: -2; PP5 primary: 3

How did COc1ccc(CNS(=O)(=O)CCNC(=O)c2ccccc2)cc1 do in these assays?
ALR inh: -4; Calb FLC: 1; CSC inhib: -2; PP1 counter: -4; PP5 primary: 0

How did Cc1ccc2[nH]c3c(=O)n(CC(=O)NCCCN(C)Cc4ccccc4)ncc3c2c1 do in these assays?
ALR inh: -1; Calb FLC: 17; CSC inhib: 1; PP1 counter: 3; PP5 primary: -1

What do the screens show for `CC(=O)Nc1ccc(S(=O)(=O)N2CCN(c3nc(NC4CCCC4)c4ccccc4n3)CC2)cc1`?
ALR inh: 5; Calb FLC: 2; CSC inhib: -3; PP1 counter: 11; PP5 primary: 12*; PP5 conf: 2; PP1 counter 3x: 0
